This note sets out measurements from PubChem BioAssay (Tox21).

A short description of experiment [1]: cAMP Responsive Elements (CRE) small molecule antagonists, cell-based qHTS assay: qHTS cell viability counter screen (AID 2060913). Also: nearly all actives have a fitted effect of over 40% in size. A digest of the protocol:
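CRE-bla HEK293T cells were seeded in assay medium with 10% dialyzed FBS, incubated 18 hrs at 37 C, then exposed to compounds plus 0.25 uM final NKH477 for 3 hrs. Viability was read by CellTiter-Glo luminescence after 30 min, in the same wells.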

Experiment [2] can be described thus: cAMP Responsive Elements (CRE) small molecule agonists, cell-based qHTS assay: qHTS cell viability counter screen (AID 2060914). Also: nearly all actives have a fitted effect of over 50% in size. The method in brief:
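In the same wells as the reporter read, viability of CRE-bla HEK 293T cells was quantified by CellTiter-Glo luminescence after a 3 h compound exposure.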
A general note: In qHTS, concentration-response curves come from the screen itself.

Results filed as inconclusive are left out. Unmarked numbers belong to inactive results. Activity calls are given as the source filed them. Calls follow the shape of the dose curve; as a rule, active = well fitted cell-killing curve with a large enough effect in the repeat runs; inconclusive = weak or mixed curves, or effect the other way; inactive = flat fitted curve, though single readings scatter.
% is scaled to controls: 0 for no effect and ±100 for the full control effect.

In the case of `CCCCCCCC(OC)OC`, the Potency entry in experiment [1] and in experiment [2] was “inactive” each time.
For `O=C1CCCCCCCCCCC(=O)OCCO1`, the Potency result in experiment [1] and in experiment [2] was “inactive” in each case.
As to `CCCCC/C=C\C/C=C\CCCCCCCC(=O)NC(C)c1ccccc1` (centres undefined), the Potency entry in experiment [1] and in experiment [2] was “inactive” each time.
Consider `CC1=NN(c2ccc(S(=O)(=O)O)cc2)C(=O)C1N=Nc1ccccc1` (centres undefined), for which the Potency result in experiment [1] and in experiment [2] was “inactive” each time.
For the molecule `C/C=C(\C)C=O`, the Potency entry in experiment [1] and in experiment [2] was “inactive” throughout.
As for `NC(=O)c1ncn([C@@H]2O[C@H](CO)[C@@H](O)[C@H]2O)n1`, the Potency result in experiment [1] and in experiment [2] was “inactive” each time.
`N#CCN(CC#N)CCN(CC#N)CC#N`: the Potency entry in experiment [1] and in experiment [2] was “inactive” throughout.
`S=c1nccc[nH]1`: the Potency entry in experiment [1] and in experiment [2] was “inactive” in each case.
For `CC1=C(O)C(=O)OC1C` (centres undefined), the Potency entry in experiment [1] and in experiment [2] was “inactive” each time.
On to `Brc1cc(Oc2cc(Br)c(Br)c(Br)c2Br)c(Br)c(Br)c1Br`, for which the Potency entry in experiment [1] and in experiment [2] was “inactive” each time.
As to `CCOC(=O)CC(C)O` (centres undefined), the Potency result in experiment [1] and in experiment [2] was “inactive” in each case.
As to `Cc1c(OCC(F)(F)F)ccnc1CS(=O)c1nc2ccccc2[nH]1` (centres undefined), the Potency result in experiment [1] and in experiment [2] was “inactive” each time.
Regarding `CN1CCCC(CC2c3ccccc3Sc3ccccc32)C1` (centres undefined), the Potency entry in experiment [1] and in experiment [2] was “inactive” each time.
Regarding `CO[C@]12C[C@@H](COC(=O)c3cncc(Br)c3)CN(C)[C@@H]1Cc1cn(C)c3cccc2c13`, the Potency entry in experiment [1] and in experiment [2] was “inactive” throughout.
In the case of `CCCCCCCCCC(=O)O`, the Potency entry in experiment [1] and in experiment [2] was “inactive” in each case.
`O=C(Cl)c1ccc(F)c(Cl)c1`: the Potency entry in experiment [1] and in experiment [2] was “inactive” each time.
Consider `CCC(C(=O)OCCN1CCOC(c2ccccc2)C1C)c1ccccc1` (centres undefined), for which the Potency entry in experiment [1] and in experiment [2] was “inactive” throughout.
Turning to `COC(=O)[C@H]1[C@H]2C[C@@H]3c4[nH]c5cc(OC)ccc5c4CCN3C[C@H]2C[C@@H](OC(=O)/C=C/c2ccc(O)c(OC)c2)[C@@H]1OC`, the Potency result in experiment [1] and in experiment [2] was “inactive” in each case.
Turning to `O=c1[nH]c(=O)c2ccccc2o1`, the Potency result in experiment [1] and in experiment [2] was “inactive” in each case.
Regarding `CCc1c(C)cc(N)c(CC)c1N`, the Potency entry in experiment [1] and in experiment [2] was “inactive” each time.
For `COCCc1ccc(OCC2CO2)cc1` (centres undefined), the Potency entry in experiment [1] and in experiment [2] was “inactive” in each case.
`CCCCNc1ccc(NCCCC)c2c1C(=O)c1ccccc1C2=O`: the viability change, negative = cytotoxic in experiment [1] is 6.2% [at 18.9 µM]. Besides, in experiment [2], the activity change, negative = cytotoxicity was -7.45% [at 18.9 µM].
For the molecule `C[C@H]1C[C@H]2[C@@H]3CCC4=CC(=O)C=C[C@]4(C)[C@H]3C(=O)C[C@]2(C)[C@@]1(O)C(=O)CO`, the Potency result in experiment [1] and in experiment [2] was “inactive” in each case.
Turning to `O=C1Cc2cc(CCN3CCN(c4nsc5ccccc45)CC3)c(Cl)cc2N1`, the Potency entry in experiment [1] and in experiment [2] was “inactive” throughout.
`CCOC(=O)CC(=O)OCC`: the Potency result in experiment [1] and in experiment [2] was “inactive” throughout.
With `Cc1ccc(C2OC[C@@H]3OC(c4ccc(C)cc4)O[C@H]([C@H](O)CO)[C@@H]3O2)cc1` (some centres undefined), the Potency entry in experiment [1] and in experiment [2] was “inactive” in each case.
`CCOC(=O)/C=C\C(=O)OCC`: the Potency entry in experiment [1] and in experiment [2] was “inactive” in each case.
Turning to `CCN1CCC[C@H]1CNC(=O)c1c(OC)ccc(Br)c1OC`, the Potency entry in experiment [1] and in experiment [2] was “inactive” each time.
On to `Nc1ccn([C@@H]2O[C@H](CO)[C@@H](O)C2(F)F)c(=O)n1`, for which the Potency result in experiment [1] and in experiment [2] was “inactive” throughout.
Take `O=Cc1ccc(Cl)cc1`: the Potency result in experiment [1] and in experiment [2] was “inactive” throughout.
Consider `CC(C)(C)c1cc(CCC(=O)NCCCCCCNC(=O)CCc2cc(C(C)(C)C)c(O)c(C(C)(C)C)c2)cc(C(C)(C)C)c1O`, for which the Potency entry in experiment [1] and in experiment [2] was “inactive” in each case.
As for `CC1=CC(O)CC(C)(C)C1` (centres undefined), the Potency entry in experiment [1] and in experiment [2] was “inactive” in each case.
For the molecule `CCSCC`, the Potency entry in experiment [1] and in experiment [2] was “inactive” throughout.
`O=c1c(-c2ccc(O)cc2)coc2cc(O)ccc12`: the Potency entry in experiment [1] and in experiment [2] was “inactive” each time.
Consider `C=CCOC(=O)/C=C\C(=O)OCC=C`, for which the Potency entry in experiment [1] and in experiment [2] was “inactive” throughout.
As for `CCCCCCCCOc1ccc(C(=O)c2ccccc2)c(O)c1`, the Potency result in experiment [1] and in experiment [2] was “inactive” throughout.
In the case of `CCN(CC)CCNC(=O)c1cc(S(C)(=O)=O)ccc1OC`, the Potency result in experiment [1] and in experiment [2] was “inactive” in each case.
Regarding `Cc1cccc(CN2CCN(C(c3ccccc3)c3ccc(Cl)cc3)CC2)c1` (centres undefined), the Potency result in experiment [1] and in experiment [2] was “inactive” throughout.
Turning to `c1ccc2cc(Nc3ccc(Nc4ccc5ccccc5c4)cc3)ccc2c1`, the Potency entry in experiment [1] and in experiment [2] was “inactive” throughout.
Regarding `C#CCOC(=O)[C@@H](C)Oc1ccc(Oc2ncc(Cl)cc2F)cc1`, the Potency result in experiment [1] and in experiment [2] was “inactive” in each case.
As for `C=C(C)C(=O)OCCN(C)C`, the Potency entry in experiment [1] and in experiment [2] was “inactive” each time.
Turning to `CCc1nnc(NS(=O)(=O)c2ccc(N)cc2)s1`, the Potency entry in experiment [1] and in experiment [2] was “inactive” throughout.
Take `O=C(Oc1ccccc1)c1ccc2ccccc2c1O`: the Potency result in experiment [1] and in experiment [2] was “inactive” in each case.
`CN1CCCC1=O`: the Potency result in experiment [1] and in experiment [2] was “inactive” throughout.
Take `CCC(Cl)C(Cl)C(Cl)CC(Cl)C(Cl)C(C)Cl` (centres undefined): the Potency entry in experiment [1] and in experiment [2] was “inactive” each time.
Regarding `C=Cc1ccccc1C=C`, the Potency result in experiment [1] and in experiment [2] was “inactive” each time.
With `CC1CC(O)CC(C)(C)C1` (centres undefined), the Potency entry in experiment [1] and in experiment [2] was “inactive” each time.
Take `OCCOCCN1CCN(C2=Nc3ccccc3Sc3ccccc32)CC1`: the Potency entry in experiment [1] and in experiment [2] was “inactive” in each case.
Take `CCCC1CCCC(=O)O1` (centres undefined): the Potency entry in experiment [1] and in experiment [2] was “inactive” each time.
Take `CCN(CC)C(=O)Nc1ccc(OCC(O)CNC(C)(C)C)c(C(C)=O)c1` (centres undefined): the Potency entry in experiment [1] and in experiment [2] was “inactive” throughout.
In the case of `O=C(O)c1ccccc1C(=O)OCc1ccccc1`, the Potency entry in experiment [1] and in experiment [2] was “inactive” each time.
As to `CC1=CCC2CC1C2(C)C` (centres undefined), the Potency result in experiment [1] and in experiment [2] was “inactive” throughout.
